# Results reported in PubChem BioAssay (NCI).
# This is part of a sample that, as a whole, favours compounds with a hit. Of some 83,000 tested, about 20% had one in any assay.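 Plates (96-well) were seeded with cells, treated with compound at one concentration, and incubated for 48 hours before percent growth was determined.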 Activity calls are given as the source filed them. How the source made its calls: active means growth percent below 10; inactive means the rest.
# Tested on: HCC-2998 colon
# Experiment: NCI-60 one-dose screen, 48 h (100 = growth as untreated, 0 = no growth, -100 = all killed)
# Settings: 10 µM unless noted
row,Compound,growth
1,O=C1C=C[C@]2(C[C@@H](c3cccc(C(F)(F)F)c3)O[C@@H](c3cccc(C(F)(F)F)c3)O2)O1,18% (inactive)
2,Cc1ccc(-c2cc3c(cc2O)C2CCCCC2(N2CCOCC2)O3)cc1 (configuration not stated),106% (inactive)
3,N#Cc1c(N2CCNCC2)nc2sc3cc(Cl)c(Cl)cc3n2c1=N,118% (inactive)
4,Cc1c(O)cc(-c2cnc(N/N=C\c3ccc(Cl)cc3)s2)c(O)c1C,111% (inactive)
5,COc1ccc(-c2cc(-c3cc(OC)ccc3OC)nc(SCC(=O)c3ccccc3)c2C#N)cc1,108% (inactive)
6,COCCc1ccc(OCC(O)CNC(C)C)cc1 (configuration not stated),102% (inactive)
7,CC/C=C\CCC/C=C1/C(=O)C=C[C@@H]1C/C=C\CCCC(=O)O,68.2% (inactive)
8,COc1cccc(C(=O)NCCCNc2cc(-c3cn(-c4ccccc4)nc3-c3cccc(OC)c3)ccn2)c1,61.2% (inactive)
9,Cc1cc(C(=O)c2ccccc2)c(C)c2c1[nH]c1ccc(Cl)cc12,21.8% (inactive)
10,Cc1ccc(C(=O)COc2cccc(/C=C3\Oc4ccccc4C3=O)c2)cc1,108% (inactive)
11,COc1cccc(-c2nn(-c3ccccc3)cc2-c2ccnc(NCCNC(=O)Nc3cccc(C(F)(F)F)c3)c2)c1,-47% (active)
12,COc1ccc(/C=N/C2=C(C#N)C(c3ccc(OC)cc3)c3ccc4ccccc4c3O2)cc1 (configuration not stated),97.4% (inactive)
13,N#CC1=C(NC=O)Oc2c(ccc3ccccc23)C1c1ccccc1 (configuration not stated),63% (inactive)
14,CCCCc1ccc(Nc2ccc(Nc3ccc(CCCC)cc3S(=O)(=O)O)c3c2C(=O)c2ccccc2C3=O)c(S(=O)(=O)O)c1,117% (inactive)

# Tested on: KM12 colon
# Experiment: as above
# Settings: 10 µM unless noted
row,Compound,growth
1,COc1cc(CCC[P+](c2ccccc2)(c2ccccc2)c2ccccc2)cc2c1OCO2,10.7% (inactive)
2,Cc1cc(Cl)nc(NCc2cc(Nc3ccnc4cc(Cl)ccc34)ccc2F)n1,79.9% (inactive)
3,COc1ccc(C2c3ccc4ccccc4c3Oc3nc(C)[nH]c(=O)c32)cc1 (configuration not stated),98.6% (inactive)
4,O=C1OC(c2nc3ccccc3s2)=C/C1=C\c1ccc(O)cc1,95% (inactive)
5,Cc1ccc(NS(=O)(=O)c2ccc3c(c2)C2OCCC2C(c2ccc(C(=O)C(C)C)cc2)N3)cc1C (configuration not stated),36.5% (inactive)
6,CC1SC(c2ccc(OCc3ccccc3)cc2)N(NC(=O)C(O)(c2ccccc2)c2ccccc2)C1=O (configuration not stated),34.2% (inactive)
7,S=C(Cc1ccc2c(c1)CCCC2)N1CCOCC1,106% (inactive)
8,CC1=CN2C(=O)C3C4=C(CCCC4)SC3N=C2CN1c1c(C)cccc1C (configuration not stated),97.4% (inactive)
9,CC(=O)n1c(-c2ccc(Cl)cc2)nc2c(c1=O)C(c1ccc(Cl)cc1)c1sc3c(Cl)cccc3c1O2 (configuration not stated),-17.4% (active)
10,O=C(N=c1oc2ccccc2cc1-c1cc2ccccc2[nH]1)c1ccc(Cl)cc1,29.1% (inactive)
11,Cn1ccc2c(c1=O)C(=O)c1nccc3c1c-2nc1ccccc13,-88.1% (active)
12,COc1ccccc1CNCCCN1C(=O)c2ccc3c4c(ccc(c24)C1=O)C(=O)N(CCCNCCCCN)C3=O,-15.8% (active)
13,C=C1C(=O)O[C@H]2[C@H]1CC/C(COC(=O)C(=O)c1cn(C)c3ccc(OC)cc13)=C\CC[C@@]1(C)O[C@@H]21,-65% (active)
14,O=C(NCCCNc1cc(-c2cn(-c3ccccc3)nc2-c2cccc(O)c2)ccn1)c1cccc(O)c1,45.3% (inactive)
15,Cc1c(C(=O)OC(=NC2CCCCC2)NC2CCCCC2)sc2c1c(=O)nc1c(C#N)n[nH]n12,110% (inactive)
16,COc1cc(N=Nc2ccc(N)cc2)c(OC)cc1N=Nc1ccccc1.[Cl][Zn][Cl],105% (inactive)
17,COc1cc(C2CC(c3cc(OC)c(OCCCOc4ccc(-n5c(/C=C/c6ccccc6)nc6ccccc6c5=O)cc4)c(OC)c3)=NO2)cc(OC)c1OC (configuration not stated),122% (inactive)
18,COc1cc(/C=N/NC(=O)Cn2c(C(C)C)nc3ccccc32)ccc1O,97.6% (inactive)
19,CC(C)(C)n1cc(-c2ccnc(NCCCNS(=O)(=O)c3ccccc3)c2)c(-c2ccccc2)n1,71.9% (inactive)

row,Compound,growth
1,COc1ccc(S(=O)(=O)NCCNc2nccc(-c3c(-c4cccc(F)c4)nc4sccn34)n2)cc1,18.3% (inactive)
2,CCOC(=O)c1c(-c2ccc(Cl)cc2)c(C#N)c(=O)n(-c2ccccc2CC)c1N,79.1% (inactive)
3,O=C(COc1ccc(/C=C2\Oc3ccccc3C2=O)cc1)c1ccc(Cl)cc1,98.5% (inactive)
4,Cc1ccc2nc3ccccc3c(NCc3ccccc3)c2c1,56.3% (inactive)
5,O=c1[nH]nc(-c2ccccc2)c2c(-c3ccccc3)onc12,29.8% (inactive)
6,O=C1C=C[C@]2(C[C@@H](c3cccc(C(F)(F)F)c3)O[C@@H](c3cccc(C(F)(F)F)c3)O2)O1,6.02% (active)
7,Cc1ccc(-c2cc3c(cc2O)C2CCCCC2(N2CCOCC2)O3)cc1 (configuration not stated),109% (inactive)
8,N#Cc1c(N2CCNCC2)nc2sc3cc(Cl)c(Cl)cc3n2c1=N,115% (inactive)
9,Cc1c(O)cc(-c2cnc(N/N=C\c3ccc(Cl)cc3)s2)c(O)c1C,86.5% (inactive)
10,COc1ccc(-c2cc(-c3cc(OC)ccc3OC)nc(SCC(=O)c3ccccc3)c2C#N)cc1,96.8% (inactive)
11,COCCc1ccc(OCC(O)CNC(C)C)cc1 (configuration not stated),105% (inactive)
12,CC/C=C\CCC/C=C1/C(=O)C=C[C@@H]1C/C=C\CCCC(=O)O,32% (inactive)
13,COc1cccc(C(=O)NCCCNc2cc(-c3cn(-c4ccccc4)nc3-c3cccc(OC)c3)ccn2)c1,43.5% (inactive)
14,Cc1cc(C(=O)c2ccccc2)c(C)c2c1[nH]c1ccc(Cl)cc12,0.781% (active)
15,Cc1ccc(C(=O)COc2cccc(/C=C3\Oc4ccccc4C3=O)c2)cc1,100% (inactive)
16,COc1cccc(-c2nn(-c3ccccc3)cc2-c2ccnc(NCCNC(=O)Nc3cccc(C(F)(F)F)c3)c2)c1,2.54% (active)
17,COc1ccc(/C=N/C2=C(C#N)C(c3ccc(OC)cc3)c3ccc4ccccc4c3O2)cc1 (configuration not stated),59.4% (inactive)
18,N#CC1=C(NC=O)Oc2c(ccc3ccccc23)C1c1ccccc1 (configuration not stated),30.7% (inactive)
19,CCCCc1ccc(Nc2ccc(Nc3ccc(CCCC)cc3S(=O)(=O)O)c3c2C(=O)c2ccccc2C3=O)c(S(=O)(=O)O)c1,96.9% (inactive)
